According to PubChem BioAssay AID1159580 (chemical genetic matrix, 2015):
Where “and” joins values, the source holds several entries; their conditions need not be identical. Identical values can stand only once. Screen size: about 5,500 compounds; about 2,000 (36%) were called active. Roughly 18% stayed inconclusive and do not appear here. The list shows a part of the results. A number with no mark means an inactive call. Rule as the data show it: active = normalized growth mostly below about 0.91 (no sharp cut-off); inconclusive = no clear call, values can overlap the other calls; inactive = mostly above about 0.92.

Experiment: chemical genetic growth profiling, strain panel (AID 1159580);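 also: tested at 20 µM; growth read once vehicle control cultures reached saturation at 30 °C; 1 = growth at the plate median or of vehicle wells; lower values mean less growth of the strain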
Conditions: S. cerevisiae deletion strains, growth OD

Work on O=C(Nc1ccccc1)Nc1ccccc1 yielded a normalized growth (locus YAL021C, strain ccr4, active compounds read low) of 0.977, a normalized growth (locus YAL026C, strain drs2, active compounds read low) of 0.951 and a normalized growth (locus YAL030W, strain snc1, active compounds read low) of 0.992. It also gave a normalized growth (locus YBL061C, strain skt5, active compounds read low) of 0.967, a normalized growth (locus YBR009C, strain hhf1, active compounds read low) of 0.957 and a normalized growth (locus YBR021W, strain FUR4, active compounds read low) of 0.935. It also gave a normalized growth (locus YBR023C, strain chs3, active compounds read low) of 0.954, a normalized growth (locus YBR171W, strain sec66, active compounds read low) of 0.954 and a normalized growth (locus YBR229C, strain ROT2, active compounds read low) of 1. It also gave a normalized growth (locus YBR231C, strain swc5, active compounds read low) of 0.942, a normalized growth (locus YBR279W, strain paf1, active compounds read low) of 0.973 and a normalized growth (locus YCL011C, strain gbp2, active compounds read low) of 0.93. The normalized growth (locus YCL016C, strain dcc1, active compounds read low) was 0.943, the normalized growth (locus YCL029C, strain bik1, active compounds read low) was 1.02 and the normalized growth (locus YCL069W, strain vba3, active compounds read low) was 0.983. It also gave a normalized growth (locus YCR088W, strain abp1, active compounds read low) of 0.971, a normalized growth (locus YDL005C, strain med2, active compounds read low) of 0.956 and a normalized growth (locus YDL035C, strain GPR1, active compounds read low) of 1.1. The normalized growth (locus YDL040C, strain nat1, active compounds read low) was 0.978, the normalized growth (locus YDL074C, strain BRE1, active compounds read low) was 1.28 [resistant] (active) and the normalized growth (locus YDL101C, strain DUN1, active compounds read low) was 0.998. The normalized growth (locus YDL185W, strain tfp1, active compounds read low) was 0.99, the normalized growth (locus YDL192W, strain arf1, active compounds read low) was 0.978 and the normalized growth (locus YDR001C, strain nth1, active compounds read low) was 0.968. For the same compound, the normalized growth (locus YDR069C, strain doa4, active compounds read low) was 0.964, the normalized growth (locus YDR101C, strain arx1, active compounds read low) was 0.983 and the normalized growth (locus YDR137W, strain rgp1, active compounds read low) was 0.955. For the same compound, the normalized growth (locus YDR150W, strain NUM1, active compounds read low) was 1.03, the normalized growth (locus YDR159W, strain sac3, active compounds read low) was 1.04 and the normalized growth (locus YDR162C, strain NBP2, active compounds read low) was 1.1. For the same compound, the normalized growth (locus YDR195W, strain ref2) was 0.991, the normalized growth (locus YDR297W, strain sur2, active compounds read low) was 0.969 and the normalized growth (locus YDR318W, strain mcm21, active compounds read low) was 0.989. The normalized growth (locus YDR334W, strain swr1, active compounds read low) was 0.959, the normalized growth (locus YDR335W, strain msn5, active compounds read low) was 0.952 and the normalized growth (locus YDR388W, active compounds read low) was 0.991. The normalized growth (locus YDR392W, strain spt3, active compounds read low) was 0.932, the normalized growth (locus YDR502C, strain sam2, active compounds read low) was 0.977 and the normalized growth (locus YEL003W, strain gim4, active compounds read low) was 0.977. For the same compound, the normalized growth (locus YEL037C, strain rad23, active compounds read low) was 0.97, the normalized growth (locus YEL061C, strain CIN8 (second series), active compounds read low) was 0.97 and the normalized growth (locus YER015W, strain faa2, active compounds read low) was 0.957. The normalized growth (locus YER016W, strain bim1, active compounds read low) was 0.962, the normalized growth (locus YER110C, active compounds read low) was 0.967 and the normalized growth (locus YER111C, strain swi4, active compounds read low) was 0.974. The normalized growth (locus YER155C, strain BEM2 (second series), active compounds read low) was 0.978, the normalized growth (locus YER155C, strain BEM2, active compounds read low) was 1.01 and the normalized growth (locus YER167W, strain BCK2, active compounds read low) was 1. The normalized growth (locus YFR010W, strain ubp6, active compounds read low) was 0.987, the normalized growth (locus YGL078C, strain dbp3, active compounds read low) was 0.98 and the normalized growth (locus YGL086W, strain mad1, active compounds read low) was 0.977. It also gave a normalized growth (locus YGL167C, strain pmr1, active compounds read low) of 0.972, a normalized growth (locus YGL173C, strain kem1, active compounds read low) of 0.97 and a normalized growth (locus YGL227W, strain vid30, active compounds read low) of 0.967. For the same compound, the normalized growth (locus YGL240W, strain doc1, active compounds read low) was 0.915, the normalized growth (locus YGL248W, strain PDE1, active compounds read low) was 1.08 and the normalized growth (locus YGL253W, strain hxk2, active compounds read low) was 0.924. The normalized growth (locus YGR078C, strain PAC10, active compounds read low) was 1.07, the normalized growth (locus YGR135W, strain pre9, active compounds read low) was 0.985 and the normalized growth (locus YGR252W, strain gcn5, active compounds read low) was 0.91. For the same compound, the normalized growth (locus YHR013C, strain ard1, active compounds read low) was 0.945, the normalized growth (locus YHR027C, strain rpn1, active compounds read low) was 0.967 and the normalized growth (locus YHR030C, strain SLT2, active compounds read low) was 1.01 and 1.02. It also gave a normalized growth (locus YHR079C, strain IRE1 (second series), active compounds read low) of 0.995, a normalized growth (locus YHR079C, strain IRE1, active compounds read low) of 1 and a normalized growth (locus YHR094C, strain hxt1, active compounds read low) of 0.975. The normalized growth (locus YHR129C, strain ARP1, active compounds read low) was 0.997, the normalized growth (locus YHR142W, strain chs7, active compounds read low) was 0.887 and the normalized growth (locus YHR200W, strain rpn10, active compounds read low) was 0.997. The normalized growth (locus YIL066C, strain RNR3, active compounds read low) was 0.996, the normalized growth (locus YIL073C, strain SPO22, active compounds read low) was 1.38 [resistant] (active) and the normalized growth (locus YIL125W, strain kgd1, active compounds read low) was 0.977. The normalized growth (locus YIR030C, strain dcg1, active compounds read low) was 0.975, the normalized growth (locus YJL092W, strain hpr5, active compounds read low) was 0.969 and the normalized growth (locus YJL095W, strain BCK1 (second series), active compounds read low) was 0.991. For the same compound, the normalized growth (locus YJL095W, strain BCK1, active compounds read low) was 1.09 and 1, the normalized growth (locus YJL115W, strain asf1, active compounds read low) was 0.932 and the normalized growth (locus YJL129C, strain trk1, active compounds read low) was 0.998. The normalized growth (locus YJL134W, strain LCB3, active compounds read low) was 1, the normalized growth (locus YJL154C, strain vps35, active compounds read low) was 0.965 and the normalized growth (locus YJL164C, strain tpk1, active compounds read low) was 0.961. For the same compound, the normalized growth (locus YJL166W, strain qcr8, active compounds read low) was 0.952, the normalized growth (locus YJL168C, strain set2, active compounds read low) was 0.98 and the normalized growth (locus YJL187C, strain SWE1 (second series), active compounds read low) was 0.99. It also gave a normalized growth (locus YJR066W, strain TOR1, active compounds read low) of 0.95.
